PubChem BioAssay AID686978 (National Center for Advancing Translational Sciences (NCATS), 2013)
Out of some 420,000 compounds screened, about 64,000 (15%) were called active. Not shown: some 27% with an inconclusive outcome. Not all results are given here. A number with no mark means an inactive call. The call rests on the fitted dose curve; in most records, active means well fitted inhibition curve with a large enough effect; inconclusive means small, poorly fitted or top-dose-only effect; inactive means flat fitted curve, though single readings scatter.

test: qHTS for Inhibitors of human tyrosyl-DNA phosphodiesterase 1 (TDP1): qHTS in cells in absence of CPT; settings: DT40 Tdp1-/- hTDP1 cells, no CPT, ATP luminescence, 48 h; activity change, negative = growth inhibition: at 46.2 µM (top of the series); further: nearly all actives have a fitted effect of over 55% in size
In short: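 Chicken DT40 Tdp1-/- cells stably complemented with human TDP1 were seeded at 400 cells/well with DMSO in place of 20 nM camptothecin. After compound pinning, cells grew at least 48 hr at 37 °C; viability read by CellTiter-Glo luminescence.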
On the % scale 0 is the no-effect control and ±100 the full control effect; potency means the concentration at half of the fitted maximal effect.

Question: With `O=C(Nc1ccccc1C(=O)NCC1CCCO1)c1ccccc1F` (stereo not drawn) as the compound, how does the “activity change, negative = growth inhibition” value read?
Answer: The value was 12%.

Question: Which “activity change, negative = growth inhibition” value does the source give for `CCN(CC)C(=O)C1=C(C)N(Cc2ccc(F)cc2)C(=O)C(CC(=O)NC2CCCC2)C1` (stereo not drawn) here?
Answer: The value was -27.4%.

Question: With `CCOC(=O)c1cccc(NC(=O)CCc2nnc3ccc(N4CCOCC4)nn23)c1` as the compound, how does the “activity change, negative = growth inhibition” value read?
Answer: Its value is -0.956%.

Question: Which “activity change, negative = growth inhibition” value does the source give for `CC(=O)Nc1ccc(C(=O)NNC(=O)CCCCC(=O)NNC(=O)c2ccc(NC(C)=O)cc2)cc1` here?
Answer: The value was -26.2%.

Question: Which “activity change, negative = growth inhibition” value does the source give for `CCOC(=O)c1c(C)[nH]c(C)c1S(=O)(=O)N(C)CC(=O)Nc1ccccc1C` here?
Answer: Its value is -10.7%.

Question: Which “activity change, negative = growth inhibition” value does the source give for `O=C(CSc1nnc(-c2ccc([N+](=O)[O-])cc2)o1)Nc1ccccn1` here?
Answer: The value was -7.37%.

Question: With `Cc1cccc(OCC(=O)NCCCNC(=O)c2ccccn2)c1` as the compound, how does the “activity change, negative = growth inhibition” value read?
Answer: The value was 3.27%.

Question: For `Cc1ccc(S(=O)(=O)NCC(=O)N2CCOCCOCCOCCOCC2)cc1`, which “activity change, negative = growth inhibition” value is on record?
Answer: The value was -0.131%.

Question: Which Potency does the source give for `CCOC(=O)C1CN(S(=O)(=O)c2ccc(OC)cc2)c2cc(Cl)ccc2O1` (stereo not drawn) here?
Answer: The Potency was 20.6 µM (active).

Question: For `O=C(NN1C(=O)C2C3C=CC(O3)C2C1=O)c1ccccc1` (stereo not drawn), which “activity change, negative = growth inhibition” value is on record?
Answer: Its value is 6.73%.

Question: Which Potency does the source give for `C/C(=N\N(C)C)c1ccc(OCCOc2ccc([N+](=O)[O-])cc2)cc1` here?
Answer: The Potency was 25.9 µM (active).

Question: With `O=C(CC[C@H]1O[C@@H](n2ccc(=O)[nH]c2=O)[C@H](O)[C@@H]1O)N[C@H](Cc1ccccc1)C(=O)NCc1ccco1` as the compound, how does the “activity change, negative = growth inhibition” value read?
Answer: The value was 24.1%.

Question: Which “activity change, negative = growth inhibition” value does the source give for `COCCOC(=O)C1=C(C)NC(=O)NC1c1ccc(Cl)cc1` (stereo not drawn) here?
Answer: The value was -8.4%.

Question: Which “activity change, negative = growth inhibition” value does the source give for `Cc1cccc(C)c1NC(=O)CNC(=O)c1ccc(N2CCOCC2)c([N+](=O)[O-])c1` here?
Answer: Its value is -15.6%.

Question: For `COc1cc(OC)cc(C(=O)N[C@H](C(=O)Nc2nc3ccccc3[nH]2)C(C)C)c1`, which Potency is on record?
Answer: The Potency was 2.59 µM (active).

Question: With `CCNCCCNCCCNCCCNCC` as the compound, how does the Potency read?
Answer: Its Potency is 3.76 µM (active).

Question: For `CC(C)CC(CCc1ccccc1)OS(N)(=O)=O` (stereo not drawn), which “activity change, negative = growth inhibition” value is on record?
Answer: Its value is -1.83%.

Question: For `CCOc1ccc(S(=O)(=O)n2ccnc2)c2ccccc12`, which “activity change, negative = growth inhibition” value is on record?
Answer: Its value is 0.648%.

Question: With `Cc1onc(-c2ccc(Cl)cc2)c1-c1ccnn1S(=O)(=O)c1ccc(Cl)cc1` as the compound, how does the Potency read?
Answer: Its Potency is 16.4 µM (active).

Question: With `O=C(Nc1ccc(Cl)cc1)c1cc2nc(C3CC3)cc(C(F)(F)F)n2n1` as the compound, how does the “activity change, negative = growth inhibition” value read?
Answer: Its value is -8.12%.

Question: For `CNC(=O)CN1C(=O)NC(c2ccccc2)(c2ccccc2)C1=O`, which “activity change, negative = growth inhibition” value is on record?
Answer: The value was -5.71%.

Question: With `O=C(O)c1cc(S(=O)(=O)NC2CCCc3ccccc32)ccc1O` (stereo not drawn) as the compound, how does the “activity change, negative = growth inhibition” value read?
Answer: Its value is 10.8%.

Question: With `COC(=O)c1ccccc1NC(=O)CSc1nc2c(c(=O)[nH]1)CCC2` as the compound, how does the “activity change, negative = growth inhibition” value read?
Answer: The value was 5.57%.

Question: For `COc1ccc2c(C)cc3nnnn3c2c1`, which “activity change, negative = growth inhibition” value is on record?
Answer: Its value is -26.4%.

Question: For `Cc1ccccc1N1CC(C(=O)Nc2ccc3c(c2)OCO3)CC1=O` (stereo not drawn), which “activity change, negative = growth inhibition” value is on record?
Answer: The value was -8.42%.

Question: Which Potency does the source give for `COc1cccc(/C=N/Nc2cc(C)nc(-c3ccccc3O)n2)c1O` here?
Answer: The Potency was 8.2 µM (active).

Question: For `Cc1ccccc1CSCCNC(=O)C1CCN(S(=O)(=O)Cc2ccccc2)CC1`, which “activity change, negative = growth inhibition” value is on record?
Answer: The value was 1.55%.

Question: Which Potency does the source give for `CCC(=C/c1sc2ccc3ccccc3c2[n+]1C)/C=C1\Sc2ccc3ccccc3c2N1C` here?
Answer: Its Potency is 0.092 µM (active).

Question: For `CCOC(=O)C1CCN(C(=O)COC(=O)C2CCN(S(=O)(=O)c3ccc4c(c3)OCCO4)CC2)CC1`, which “activity change, negative = growth inhibition” value is on record?
Answer: The value was -2.44%.

Question: For `Cc1cc(C)nc(/N=C2\NC(=O)CC(C(=O)O)N2c2ccc(Cl)cc2Cl)n1` (stereo not drawn), which “activity change, negative = growth inhibition” value is on record?
Answer: The value was 1.51%.

Question: Which Potency does the source give for `O=C(NCc1ccccc1)[C@H]1C[C@@H]1[C@H](NP(=O)(c1ccccc1)c1ccccc1)c1ccccc1` here?
Answer: Its Potency is 20.6 µM (active).

Question: Which “activity change, negative = growth inhibition” value does the source give for `CC(C)C12CN3CC(C(C)C)(CN(C1)C3c1ccc(OCc3ccccc3)cc1)C2=O` (stereo not drawn) here?
Answer: The value was 1.91%.

Question: Which “activity change, negative = growth inhibition” value does the source give for `CCCCN1C(=O)C(CC(=O)NCc2cccs2)CC(C(=O)N2CCCCCC2)=C1C` (stereo not drawn) here?
Answer: The value was -19.8%.

Question: For `Cc1ccc(C)c(Cn2c(=O)n(CCC(=O)NCc3ccc4c(c3)OCO4)c(=O)c3sccc32)c1`, which “activity change, negative = growth inhibition” value is on record?
Answer: Its value is -26%.

Question: For `CCN(C(=O)COC(=O)c1c(C)nn(-c2ccccc2)c1Cl)c1c(N)n(Cc2ccccc2)c(=O)[nH]c1=O`, which “activity change, negative = growth inhibition” value is on record?
Answer: The value was 18.7%.

Question: Which Potency does the source give for `N#C/C(=C\C1=C(N2CCOCC2)C(=C\c2ccccc2)/CC1)C(=O)Nc1ccccc1F` here?
Answer: The Potency was 14.6 µM (active).

Question: For `COc1ccccc1P(=O)(c1ccccc1)c1ccccc1NC(C)=O` (stereo not drawn), which “activity change, negative = growth inhibition” value is on record?
Answer: The value was -11.8%.

Question: With `O=C(CC1Sc2ccccc2NC1=O)NNc1ccc(Cl)c(Cl)c1` (stereo not drawn) as the compound, how does the Potency read?
Answer: The Potency was 11.6 µM (active).

Question: With `Nc1ncc(-c2cc3ccccc3oc2=O)s1` as the compound, how does the “activity change, negative = growth inhibition” value read?
Answer: Its value is -14.1%.

Question: Which Potency does the source give for `Cc1cc2cc(CN(Cc3cccs3)Cc3nnnn3CC3CCCO3)c(=O)[nH]c2cc1C` (stereo not drawn) here?
Answer: The Potency was 20.6 µM (active).

Question: For `CN(Cc1ccccc1)C(=O)C(=O)c1cn(CC(=O)N2CCCC2)c2ccccc12`, which “activity change, negative = growth inhibition” value is on record?
Answer: Its value is -19.2%.

Question: Which “activity change, negative = growth inhibition” value does the source give for `COc1cc(C)c(S(=O)(=O)N2CCOCC2)c(C)c1C` here?
Answer: The value was -15.2%.

Question: For `N#Cc1ccccc1NC(=O)c1ccc2c(c1)OCO2`, which “activity change, negative = growth inhibition” value is on record?
Answer: The value was -7.95%.

Question: Which “activity change, negative = growth inhibition” value does the source give for `COc1ccc(CN2C(=O)C(CC(=O)NCc3cccc4ccccc34)CC(C(=O)N3CCOCC3)=C2C)cc1` (stereo not drawn) here?
Answer: Its value is -25.6%.

Question: For `COc1ccccc1N(CC(=O)Nc1ccc(C(F)(F)F)cc1)S(C)(=O)=O`, which “activity change, negative = growth inhibition” value is on record?
Answer: Its value is 4.9%.

Question: Which Potency does the source give for `COc1cc(OC)c2c(-c3cccc(-c4cccc(N)c4)c3)cc(=O)oc2c1` here?
Answer: The Potency was 4.61 µM (active).

Question: For `COC(=O)C(NS(=O)(=O)c1ccc(F)cc1)c1ccccc1` (stereo not drawn), which “activity change, negative = growth inhibition” value is on record?
Answer: The value was -17.5%.

Question: With `CCOC(=O)N1CCN(C(=O)c2n[nH]c(=O)c3ccccc23)CC1` as the compound, how does the “activity change, negative = growth inhibition” value read?
Answer: The value was -14%.

Question: With `COc1ccc(C(=O)NCc2nnc(SCC(=O)Nc3cccc(OC)c3)o2)cc1` as the compound, how does the “activity change, negative = growth inhibition” value read?
Answer: The value was -7.64%.

Question: With `CCC(C)(NC(=O)c1ccccn1)C(=O)NC1CCCCC1` (stereo not drawn) as the compound, how does the “activity change, negative = growth inhibition” value read?
Answer: The value was 10.8%.

Question: For `O=C(CC(NCCN1CCOCC1)C(=O)O)Nc1cccc(Cl)c1` (stereo not drawn), which “activity change, negative = growth inhibition” value is on record?
Answer: Its value is 0.483%.

Question: For `CC1(C)C=C2[C@H]3CC[C@@H]4[C@@]5(C)CCC(=O)C(C)(C)[C@@H]5CC[C@@]4(C)[C@]3(C)CC[C@@]2(C(=O)O)CC1`, which Potency is on record?
Answer: Its Potency is 8.2 µM (active).

Question: For `COc1ccccc1NC(=O)CSc1nnc(CNC(=O)c2ccccc2F)o1`, which “activity change, negative = growth inhibition” value is on record?
Answer: The value was 22.7%.

Question: With `CC1=C(C(=O)N(C)C)CC(CC(=O)NCCN2CCOCC2)C(=O)N1Cc1ccccc1` (stereo not drawn) as the compound, how does the “activity change, negative = growth inhibition” value read?
Answer: The value was 8.06%.

Question: Which Potency does the source give for `CC1C(=O)N(Cc2cn(CC3CCCCC3)nn2)CCS(=O)(=O)N1Cc1ccc(-c2cccc(N(C)C)c2)cc1` (stereo not drawn) here?
Answer: Its Potency is 7.31 µM (active).

Question: With `CNC(=O)c1ccc(-c2nc(CN3CCc4ccccc43)c(C)o2)cc1` as the compound, how does the Potency read?
Answer: Its Potency is 20.6 µM (active).

Question: Which “activity change, negative = growth inhibition” value does the source give for `COC(=O)c1ccc(NC(=O)CSc2nncc3ccc(OC)c(OC)c23)cc1` here?
Answer: The value was -16.5%.

Question: Which “activity change, negative = growth inhibition” value does the source give for `COC(=O)Cc1nc2ccccc2[nH]1` here?
Answer: Its value is -22.4%.

Question: For `CCN(CC)C(=O)C1=C(C)N(Cc2ccc(OC)cc2)C(=O)C(CC(=O)NCc2ccco2)C1` (stereo not drawn), which “activity change, negative = growth inhibition” value is on record?
Answer: The value was -23.8%.

Question: For `N#Cc1ccc[n+](CC(=O)c2ccc(O)c(O)c2)c1`, which “activity change, negative = growth inhibition” value is on record?
Answer: The value was -17.2%.

Question: With `COc1ccc(C(C)=O)cc1CSc1nc2nc(C)cc(C)n2n1` as the compound, how does the “activity change, negative = growth inhibition” value read?
Answer: The value was -4.09%.

Question: With `CCCc1nc(-c2ccccc2O)n(-c2ccccc2)n1` as the compound, how does the “activity change, negative = growth inhibition” value read?
Answer: Its value is -28.1%.

Question: Which “activity change, negative = growth inhibition” value does the source give for `CC1CCCC(C)N1/N=C/c1ccccc1OC(F)F` (stereo not drawn) here?
Answer: Its value is -23.5%.
